The supplement of paper PMC11628255, “Interference of metal ions on the bioluminescent signal of firefly, Renilla, and NanoLuc luciferases in high-throughput screening assays” (Frontiers in Chemistry, 2024)
± gives the standard deviation of the averaged measurements.

Test system: firefly luciferase (FLuc)
Assay: residual bioluminescent signal relative to negative (DMSO) control; higher = less interference (more residual luciferase signal)
Experimental: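 Purified luciferase (FLuc 10 nM + 10 uM D-luciferin; NLuc 10 pM + 10 uM furimazine; RLuc 50 pM + 2 uM coelenterazine) in 384-well plates; metal salt pre-incubated with enzyme 10 min at RT, substrate added and luminescence read after 10 min. Signal normalised to plate DMSO negative control (% N_VALUE = x/mean neg *100); triplicate wells at 0.01, 1 and 5 mM salt.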

[1] = metal salt concentration 0.01 mM, HEPES conditions (100 mM HEPES, 5 mM MgSO4, 10 uM ATP, pH 7.5)
[2] = metal salt concentration 0.01 mM, screening conditions (0.5 mM Tris, 50 mM glycine, 0.5 mM EDTA, 5 mM MgSO4, 10 uM ATP, pH 7.6)
[3] = metal salt concentration 1 mM, HEPES conditions (100 mM HEPES, 5 mM MgSO4, 10 uM ATP, pH 7.5)
[4] = metal salt concentration 1 mM, screening conditions (0.5 mM Tris, 50 mM glycine, 0.5 mM EDTA, 5 mM MgSO4, 10 uM ATP, pH 7.6)
[5] = metal salt concentration 5 mM, HEPES conditions (100 mM HEPES, 5 mM MgSO4, 10 uM ATP, pH 7.5)
[6] = metal salt concentration 5 mM, screening conditions (0.5 mM Tris, 50 mM glycine, 0.5 mM EDTA, 5 mM MgSO4, 10 uM ATP, pH 7.6)

SMILES | residual bioluminescent signal [1] | residual bioluminescent signal [2] | residual bioluminescent signal [3] | residual bioluminescent signal [4] | residual bioluminescent signal [5] | residual bioluminescent signal [6]
O=[N+]([O-])[O-].O=[N+]([O-])[O-].[Ca+2] [calcium nitrate] | 70 ± 9.6% | 75.6 ± 6.7% | 67.2 ± 14% | 60.2 ± 8.9% | 29.2 ± 2.8% | 24.5 ± 3.4%
O=[N+]([O-])[O-].O=[N+]([O-])[O-].O=[N+]([O-])[O-].[Al+3] [aluminium nitrate] | 78.9 ± 7.9% | 75.8 ± 6% | 0.679 ± 0.47% | 0.343 ± 0.17% | 0.543 ± 0.23% | 90.5 ± 5.5%
O=[N+]([O-])[O-].O=[N+]([O-])[O-].[Ni+2] [nickel(II) nitrate] | 64.7 ± 8.8% | 71.2 ± 7.5% | 2.31 ± 1.6% | 0.501 ± 0.33% | 0.814 ± 0.41% | 0.58 ± 0.091%
O=[N+]([O-])[O-].[K+] [potassium nitrate] | 111 ± 4.3% | 100.2 ± 0.6% | 116 ± 12% | 98.6 ± 7% | 86.1 ± 12% | 65.5 ± 7.8%
[Cl][Sn][Cl] [tin(II) chloride] | 41.7 ± 13% | 90.8 ± 3.9% | 1.22 ± 0.41% | 0.369 ± 0.12% | 1.9 ± 0.62% | 0.553 ± 0.079%
O=[N+]([O-])[O-].O=[N+]([O-])[O-].[Zn+2] [zinc nitrate] | 3.8 ± 1.2% | 81.5 ± 7.4% | 1.49 ± 0.85% | 0.817 ± 0.28% | 1.09 ± 0.85% | 0.316 ± 0.079%
O=[N+]([O-])[O-].[Ag+] [silver nitrate] | 1.36 ± 0.62% | 1.13 ± 0.6% | 1.36 ± 1.6% | 0.316 ± 0.079% | 1.49 ± 0.62% | 0.369 ± 0.17%
